From PubChem BioAssay AID1159580 (chemical genetic matrix, 2015)
Where “and” joins values, the source holds several entries; their conditions need not be identical. Equal entries are not always repeated. About 2,000 (36%) of roughly 5,500 compounds were called active. Roughly 18% stayed inconclusive and do not appear here. Rule as the data show it: active = normalized growth mostly below about 0.91 (no sharp cut-off); inconclusive = no clear call, values can overlap the other calls; inactive = mostly above about 0.92. The list shows a part of the results.

Assay: chemical genetic growth profiling, strain panel (AID 1159580);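 also: tested at 20 µM; growth read once vehicle control cultures reached saturation at 30 °C; 1 = growth at the plate median or of vehicle wells; lower values mean less growth of the strain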
Conditions: S. cerevisiae deletion strains, growth OD

Measured: normalized growth

OC(c1cc(C(F)(F)F)nc2c(C(F)(F)F)cccc12)C1CCCCN1 (stereo not drawn)
inactive: locus YAL021C, strain ccr4, active compounds read low 0.995 | locus YAL026C, strain drs2, active compounds read low 0.972 | locus YAL030W, strain snc1, active compounds read low 1.02 | locus YBL061C, strain skt5, active compounds read low 1.01 | locus YBR009C, strain hhf1, active compounds read low 1.01 | locus YBR021W, strain FUR4, active compounds read low 0.965 | locus YBR023C, strain chs3, active compounds read low 1 | locus YBR171W, strain sec66, active compounds read low 1.02 | locus YBR229C, strain ROT2, active compounds read low 0.988 | locus YBR231C, strain swc5, active compounds read low 1.01 | locus YBR279W, strain paf1, active compounds read low 1.02 | locus YCL011C, strain gbp2, active compounds read low 1.01 | locus YCL016C, strain dcc1, active compounds read low 1 | locus YCL029C, strain bik1, active compounds read low 0.999 | locus YCL069W, strain vba3, active compounds read low 0.999 | locus YCR088W, strain abp1, active compounds read low 1.01 | locus YDL005C, strain med2, active compounds read low 1.01 | locus YDL035C, strain GPR1, active compounds read low 0.968 | locus YDL040C, strain nat1, active compounds read low 1.02 | locus YDL074C, strain BRE1, active compounds read low 0.945 | locus YDL101C, strain DUN1, active compounds read low 0.993 | locus YDL134C, strain PPH21, active compounds read low 0.966 | locus YDL185W, strain tfp1, active compounds read low 0.979 | locus YDL192W, strain arf1, active compounds read low 0.997 | locus YDR001C, strain nth1, active compounds read low 1.01 | locus YDR069C, strain doa4, active compounds read low 1.01 | locus YDR101C, strain arx1, active compounds read low 0.993 | locus YDR137W, strain rgp1, active compounds read low 1.12 | locus YDR150W, strain NUM1, active compounds read low 0.995 | locus YDR159W, strain sac3, active compounds read low 0.999 | locus YDR162C, strain NBP2, active compounds read low 0.969 | locus YDR195W, strain ref2 1.02 | locus YDR297W, strain sur2, active compounds read low 1.01 | locus YDR318W, strain mcm21, active compounds read low 0.988 | locus YDR334W, strain swr1, active compounds read low 1.01 | locus YDR335W, strain msn5, active compounds read low 1.01 | locus YDR388W, active compounds read low 0.995 | locus YDR392W, strain spt3, active compounds read low 0.997 | locus YDR502C, strain sam2, active compounds read low 0.987 | locus YEL003W, strain gim4, active compounds read low 1.02 | locus YEL037C, strain rad23, active compounds read low 1.02 | locus YEL061C, strain CIN8 (second series), active compounds read low 1 | locus YEL061C, strain CIN8, active compounds read low 0.994 | locus YER015W, strain faa2, active compounds read low 1.01 | locus YER016W, strain bim1, active compounds read low 1.01 | locus YER110C, active compounds read low 0.996 | locus YER111C, strain swi4, active compounds read low 1.01 | locus YER155C, strain BEM2 (second series), active compounds read low 1.02 | locus YER155C, strain BEM2, active compounds read low 0.997 | locus YER167W, strain BCK2, active compounds read low 0.971 | locus YFR010W, strain ubp6, active compounds read low 1 | locus YGL078C, strain dbp3, active compounds read low 0.985 | locus YGL086W, strain mad1, active compounds read low 0.988 | locus YGL167C, strain pmr1, active compounds read low 1.02 | locus YGL173C, strain kem1, active compounds read low 1.02 | locus YGL227W, strain vid30, active compounds read low 1 | locus YGL240W, strain doc1, active compounds read low 1.03 | locus YGL248W, strain PDE1, active compounds read low 0.997 | locus YGL253W, strain hxk2, active compounds read low 1 | locus YGR078C, strain PAC10, active compounds read low 0.98 | locus YGR135W, strain pre9, active compounds read low 0.973 | locus YGR229C, strain SMI1, active compounds read low 0.95 | locus YGR252W, strain gcn5, active compounds read low 0.922 | locus YHR013C, strain ard1, active compounds read low 1 | locus YHR027C, strain rpn1, active compounds read low 1.02 | locus YHR030C, strain SLT2, active compounds read low 0.994 and 0.969 | locus YHR079C, strain IRE1 (second series), active compounds read low 0.985 | locus YHR079C, strain IRE1, active compounds read low 0.984 | locus YHR094C, strain hxt1, active compounds read low 0.988 | locus YHR129C, strain ARP1, active compounds read low 0.99 | locus YHR142W, strain chs7, active compounds read low 0.984 | locus YHR200W, strain rpn10, active compounds read low 0.996 | locus YIL066C, strain RNR3, active compounds read low 0.973 | locus YIL073C, strain SPO22, active compounds read low 0.979 | locus YIL125W, strain kgd1, active compounds read low 0.995 | locus YIR030C, strain dcg1, active compounds read low 0.99 | locus YJL092W, strain hpr5, active compounds read low 1.01 | locus YJL095W, strain BCK1 (second series), active compounds read low 1 | locus YJL095W, strain BCK1, active compounds read low 0.969 and 0.948 | locus YJL115W, strain asf1, active compounds read low 1.01 | locus YJL129C, strain trk1, active compounds read low 1.02 | locus YJL134W, strain LCB3, active compounds read low 0.993 | locus YJL154C, strain vps35, active compounds read low 1.01 | locus YJL164C, strain tpk1, active compounds read low 0.986 | locus YJL166W, strain qcr8, active compounds read low 1.02 | locus YJL168C, strain set2, active compounds read low 0.99 | locus YJL187C, strain SWE1 (second series), active compounds read low 0.991 | locus YJR043C, strain POL32, active compounds read low 0.979
